Laboratory results reported in article PMC7819943, “Rice protein-binding microarrays: a tool to detect cis-acting elements near promoter regions in rice”.
Whole data set: some 68,000 sequences, median “fluorescence intensity (a.u.)” near 9,100, cut for the highest 2% near 16,000. Many of the other results were omitted from the sample, so the highest values are more common in it than they were.

Molecular target: OsWRKY34 (Oryza sativa, UniProt Q0JBA9 1-250)
Test: protein-binding microarray (RPBM); PBS, 2% BSA, 51.3 ng/ul salmon testes DNA, 50 uM zinc acetate, 200 nM TF, 25 C, 1 h; high values mean tight binding
Conditions: protein: recombinant; tags: N-terminal polyhistidine and DsRed monomer fusion (pET32a); label: CyDye5-dUTP incorporated in the synthesized complementary strand; 3' TTTTT single-stranded linker to array surface; dsDNA, one strand shown
In short: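 The binding signal for each feature is its fluorescence intensity in arbitrary units. An Axon 4000B scanner was used to read a custom Agilent array that had been made double-stranded with Cy5-dUTP primer extension, blocked with 2% BSA, incubated at 25 °C for 1 h with 200 nM protein in PBS, 2% BSA, salmon testes DNA and 50 µM zinc acetate, and washed. The protein was an N-terminal polyhistidine–DsRed transcription factor fusion from E. coli BL21-CodonPlus, purified on Ni–NTA.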

Sequence of OsWRKY34 (Q0JBA9 entry or part of it): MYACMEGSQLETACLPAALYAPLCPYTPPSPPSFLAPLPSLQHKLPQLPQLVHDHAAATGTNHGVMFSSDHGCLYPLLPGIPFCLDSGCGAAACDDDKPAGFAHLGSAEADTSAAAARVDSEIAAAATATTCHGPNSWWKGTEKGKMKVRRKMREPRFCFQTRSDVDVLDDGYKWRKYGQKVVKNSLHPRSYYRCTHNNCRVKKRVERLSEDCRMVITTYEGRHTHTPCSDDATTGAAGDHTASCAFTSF

| Sequence | binding signal |
| --- | --- |
| TGTTGTTGTGGTGGTGGTGGTGGTGGTAGTGCGTGAGTGACGGAGTCACCTAGTGCAG | 21200 fluorescence intensity (a.u.) |
| GACTGGGCCGTTGACCAGACGTGTACCCCACCGGCCAGTCCGGAGTCACCTAGTGCAG | 9290 fluorescence intensity (a.u.) |
| CATTTAAATCGCCATCACTCCGCGCGCTCTCCCATCCATCCGGAGTCACCTAGTGCAG | 8870 fluorescence intensity (a.u.) |
| ATGTGATTAAATGGAGGGTTTTCGGGGAGGGTTTTCGGGGCGGAGTCACCTAGTGCAG | 24100 fluorescence intensity (a.u.) |
| ACTCCACTTAGGCTGCATTCGTTCTAGATACATTGAGTTACGGAGTCACCTAGTGCAG | 9970 fluorescence intensity (a.u.) |
| GAGTAGGATGGGGTTTGATTTTGGGGTTCGTGGGGTCGAGCGGAGTCACCTAGTGCAG | 17100 fluorescence intensity (a.u.) |
| GTCTTTTGATGCGACGCGATGTGACTCGCCCGACCCAACTCGGAGTCACCTAGTGCAG | 8940 fluorescence intensity (a.u.) |
| CAGGATTGCTTGGAGATTCGTGCGGGGACGCGCGGGGTGACGGAGTCACCTAGTGCAG | 9720 fluorescence intensity (a.u.) |
| TAGTTTTCTCAGGTGTTTGGGAATTGGTTGGTGAAGATGACGGAGTCACCTAGTGCAG | 9450 fluorescence intensity (a.u.) |
| ACCCACTTTCGACTCCATGAATTTCATCACATTTGTTTTACGGAGTCACCTAGTGCAG | 18600 fluorescence intensity (a.u.) |
| TGATCGCTCGCCGCCGCGGCCGCTCTCCCGCCGGCGCCGCCGGAGTCACCTAGTGCAG | 9560 fluorescence intensity (a.u.) |
| TCTACCCGCCTTCCTTTTAGTCCCCGCGTCTCCACAAAATCGGAGTCACCTAGTGCAG | 10100 fluorescence intensity (a.u.) |
| AATCACCTCCCTTATCTTACCTGCATGACAAATGCCTCGACGGAGTCACCTAGTGCAG | 8590 fluorescence intensity (a.u.) |
| CATGTTAGATGTTTTTTTTCTTGTTACTCTTTTTTATTTTCGGAGTCACCTAGTGCAG | 13300 fluorescence intensity (a.u.) |
| TGCTAGGGTTTTCGGGAGGCGGGTCTAGGGTTGAGGCAAACGGAGTCACCTAGTGCAG | 12300 fluorescence intensity (a.u.) |
| TATATAACACAAAATAAGATCAACGTTGACCCGGGTTGACCGGAGTCACCTAGTGCAG | 10200 fluorescence intensity (a.u.) |
| CGCTGTTTTTTTTTTATTTTGACGGGTAGTAGAGGCCGCGCGGAGTCACCTAGTGCAG | 9990 fluorescence intensity (a.u.) |
| TGAATTTGTGGTTTTTTTTGGGGAGGGTTTTTTTTTTCTTCGGAGTCACCTAGTGCAG | 34600 fluorescence intensity (a.u.) |
| CGAACGGTTTAACATATTTAAAAAAGTCAACGGCGTCAAACGGAGTCACCTAGTGCAG | 8310 fluorescence intensity (a.u.) |
| TGCGTTTCCCGTCAGCCCTGTCACGCCGCCGCCGGTCGCCCGGAGTCACCTAGTGCAG | 12000 fluorescence intensity (a.u.) |
| CTTGTAGCTGTAATTCCCTATTGTTGTTTTTCGGTACTGTCGGAGTCACCTAGTGCAG | 13200 fluorescence intensity (a.u.) |

| Sequence | binding signal |
| --- | --- |
| AAATGTGGAATGGTTGGCCTGGGTTGGCTTGGGACGAGCTCGGAGTCACCTAGTGCAG | 17000 fluorescence intensity (a.u.) |
| AGGGTTTGGTTGATTTTCGGATTTGGTTTGGTTTTGACGACGGAGTCACCTAGTGCAG | 13300 fluorescence intensity (a.u.) |
| TCAGGCTCTCACTCGCGCTGCATGCCACACTGCTTCTTCTCGGAGTCACCTAGTGCAG | 16400 fluorescence intensity (a.u.) |
| TCAGTGTTGAGTAGGGTTGGCAGGCGAGCACGCAGTAATGCGGAGTCACCTAGTGCAG | 8190 fluorescence intensity (a.u.) |
| CATGTGCTCAAAGCTTATCTGCATACAAGCCTTCGAGACCCGGAGTCACCTAGTGCAG | 64100 fluorescence intensity (a.u.) |
| GCTTTTCTCTTCCTTTTCGCTCGCTCTCAAGGCCCATAACCGGAGTCACCTAGTGCAG | 9530 fluorescence intensity (a.u.) |
| GATCCGACTCCTACTTCTAACGTAGATTTTCGGCCTTTATCGGAGTCACCTAGTGCAG | 8370 fluorescence intensity (a.u.) |
| GTAATGGCATATTTGCAATTATCCCTTTGTTTATTTATTTCGGAGTCACCTAGTGCAG | 8510 fluorescence intensity (a.u.) |
| TTGTGGGAGGAGGGGATGGAATGATGATGACTCTGTTTTTCGGAGTCACCTAGTGCAG | 8200 fluorescence intensity (a.u.) |
| GGCCGGTAGGGGTAGAACGGTCATTTCGTGCGCGGGGAGGCGGAGTCACCTAGTGCAG | 9810 fluorescence intensity (a.u.) |
| GAGTCATAGTAGTGTAGTAGTGGGTCAACTCAGTCAAGTCCGGAGTCACCTAGTGCAG | 8290 fluorescence intensity (a.u.) |
| CCACCTGCCAGCCTGTACCCACCCCTCCCTACTGTTATACCGGAGTCACCTAGTGCAG | 8640 fluorescence intensity (a.u.) |
| TTTTCTTCTTTCTTTCTCTCTGTCTTGTTCAATTTTTTCTCGGAGTCACCTAGTGCAG | 11800 fluorescence intensity (a.u.) |
| TACTCCCTCCGTTTCAAATGACACCATTGACTTTTTAGCACGGAGTCACCTAGTGCAG | 9430 fluorescence intensity (a.u.) |
| CTCGCGCGCCCCGCCCGTTTCGCCTCGGCCGCCTCCTCCACGGAGTCACCTAGTGCAG | 8480 fluorescence intensity (a.u.) |
| GTGTTGGTGGCTCTGGCTGCGTCGACGTGCGCAGGGCGTTCGGAGTCACCTAGTGCAG | 8050 fluorescence intensity (a.u.) |
| TATGTCACGTATAAAATTCTAATGCTAGCTAACTACCATACGGAGTCACCTAGTGCAG | 8340 fluorescence intensity (a.u.) |
| ACCTCCTTTTCATACAGCCGGCGTGGCATTTGTGGGCCCACGGAGTCACCTAGTGCAG | 9220 fluorescence intensity (a.u.) |
| TAAATGTTTAACGTCGTTGACTTTTTTAAACATGTATGACCGGAGTCACCTAGTGCAG | 19200 fluorescence intensity (a.u.) |
| CTTGCTGTTACGCACCACATTGATTTACTTTCTTTTTCTTCGGAGTCACCTAGTGCAG | 11600 fluorescence intensity (a.u.) |
| CTTTCCGTCGCGTCTCGTCTTCTCATGGTTGCAACTCTCCCGGAGTCACCTAGTGCAG | 18100 fluorescence intensity (a.u.) |
